# Measurements reported in the OligoGym collection.
# Target: CBWD1
# Assay: pooled miR-30 sensor sort-seq; sequence = guide strand
# Settings: shRNA
# Further: reference of the scale not given here.
row,Sequence,sensor-assay potency score (higher = more potent)
1,AAGCAACTTGTCTAGTAGCTTC,-0.327
2,TTCTTCTGGAACCAGGTCTGTT,-0.933
3,TTGTCTAGTAGCTTCATTGATA,-0.639

# Target: CBWD2
# Assay: as above
# Settings: shRNA
row,Sequence,sensor-assay potency score (higher = more potent)
1,TTATGGATCTAATTGTCGCTCT,0.237
2,TTTATGGATCTAATTGTCGCTC,-0.0827
3,TATTTTGAATCCACTATAGTTA,-0.411

# Target: CBWD3
# Assay: as above
# Settings: shRNA
row,Sequence,sensor-assay potency score (higher = more potent)
1,TACATCTTCTTCTGGAACCAAG,-0.337
2,TCTTCTGGAACCAAGTCTGTTT,-0.303
3,TTTATGGATCTAATTGTCGTTC,-0.438
4,TTATCCAATCCTTTTGATAAGA,-1.37
5,TTATTATCCAATCCTTTTGATA,-1.04
6,TATTATCCAATCCTTTTGATAA,-1.72
7,TTGTCGTTCTTAATTTCTTTAC,-1.76
8,TTTATTATCCAATCCTTTTGAT,-0.0523
9,TTACATCTTCTTCTGGAACCAG,0.201

# Target: CBX5
# Assay: as above
# Settings: shRNA
row,Sequence,sensor-assay potency score (higher = more potent)
1,TTTAGATTTGATGTCATCGGCA,-0.103
2,TAGATATTCCACTTGTCCCTTA,0.296
3,TTAGGAACATTAAATCACCACA,-0.835
4,TAAAATGCTATCACAATTTGTG,-0.0381
5,TCACATTAGCTTCTTTTGCAAG,-1.01
6,TTAGATTTGATGTCATCGGCAC,0.364
7,TATACTTTTTCATAAATTCAGA,-1.38
8,TAAATTCAGAAATTAGCTCAGG,-0.159
9,TTTGATGTCATCGGCACTGTTT,-0.553
10,TTAAATCACCACAGGAATCTGT,-0.0279
11,TTACTTTCTGACTTCTCCCTGG,0.106
12,TTTTAGATTTGATGTCATCGGC,-0.344

# Target: CBX7
# Assay: as above
# Settings: shRNA
row,Sequence,sensor-assay potency score (higher = more potent)
1,TAGAGGAGAATGATAATGGTGG,0.263
2,TCGTAGGCCATGACGAGGCGGG,-0.996
3,TCCACTTCACCAGATACTCGAC,-1.35
4,TAGTTCTTTGAAAGTGACCAGG,-0.792
5,TTCCGCACGCGCTTCTTCCGGA,-0.445
6,TGTACTTTGGGGGCCATCCTTT,-1.24
7,TTTAACTCCCAGAACCAGCTGC,0.312
8,TCGATGGCTGTGGCTCTCCAGG,-1.84
9,TACTCGACTTTACCCTTCCGCA,-1.36
10,ATACTCGACTTTACCCTTCCGC,-0.334
11,TTCTTTGAAAGTGACCAGGAAG,-1.2
12,ATACATCACACAACTTAGCAGA,-0.583
